PNC inhibitor: perinucleolar compartment assembly inhibition; PC3M PTB-GFP, PNC prevalence imaging, 16 h; active compounds read low; activity change (PNC), negative = inhibition, % at 10 µM; actives 3.1% (n = 140,000); AID 2417;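 active = readout at or below -70, meaning at least 70% loss of cells showing the perinucleolar compartment, a nuclear body marking cancer cells; inconclusive = readout between -30 and a set limit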;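 note: plate controls were DMSO wells for no effect and camptothecin positive control wells for full effect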
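Compounds are pinned in duplicate onto adhered PC3M cells stably expressing GFP-tagged PTB and incubated 16 h at 37 C. Cells are then fixed, nuclei stained with Hoechst, and PNC-positive cells counted.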
HPGD inh: inhibitors of human 15-hydroxyprostaglandin dehydrogenase (HPGD); purified HPGD, NADH fluorescence kinetic, PGE2 substrate; Potency, µM, inactives show at the highest dose activity change, negative = inhibition, hits mostly inhibitors; P15428; actives 4.3% (n = 150,000); AID 894; note: potency is the fitted concentration of half-maximal effect
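NADH formation kinetics: reaction with 30 uM PGE2 and 1 mM NAD+ (final), 20 nM enzyme, Tris-HCl pH 8 with Tween 20, after 15 min compound preincubation at room temperature. Fluorescence change, last versus first of five reads.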
ALDH1A1 inh: blocks purified human ALDH1A1 activity | P00352 | Purified ALDH1A1, NADH fluorescence, propionaldehyde substrate | Potency, µM (series often up to 75.3 µM), without a hit: at the top dose activity, negative = inhibition, usual class: inhibitors | actives 7.3% (n = 220,000);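 note: potency is the fitted concentration of half-maximal effect; plate controls were no enzyme wells and a reference inhibitor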
JMJD2E inh: blocks human JMJD2E demethylase activity; B2RXH2; JMJD2E catalytic domain, FDH-coupled NADH fluorescence (FDH is formaldehyde dehydrogenase); Potency, µM (series often up to 57.1 µM), for inactives: at the top dose activity change, negative = inhibition, most hits filed as inhibitors; actives 1.6% (n = 230,000);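 note: potency is the fitted concentration of half-maximal effect; 0% = wells with enzyme and -100% = buffer wells without enzyme; nearly all actives have a fitted effect of over 50% in size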
Target sequence (B2RXH2 1-337 limits assumed): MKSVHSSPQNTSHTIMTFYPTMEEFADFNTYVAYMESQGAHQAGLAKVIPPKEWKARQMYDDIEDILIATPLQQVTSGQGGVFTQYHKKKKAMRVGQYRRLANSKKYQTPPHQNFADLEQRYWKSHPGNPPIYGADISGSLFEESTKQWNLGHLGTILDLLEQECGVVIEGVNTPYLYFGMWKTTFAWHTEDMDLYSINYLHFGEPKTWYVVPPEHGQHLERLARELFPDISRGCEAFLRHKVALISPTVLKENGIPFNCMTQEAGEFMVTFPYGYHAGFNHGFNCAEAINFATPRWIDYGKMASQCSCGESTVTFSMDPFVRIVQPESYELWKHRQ
* hit, by the source's call; ? = inconclusive; · = no result given; [ ] = another dose, or the depositor's remark. In the library only some 11% were active in any assay of this set; here they are far more common. Unless noted, calls come from the whole dose curve; as a rule, active = well fitted inhibition curve with a large enough effect (not every such curve was filed as active); inconclusive = small, poorly fitted or top-dose-only effect, or another doubt; inactive = no such curve, though single readings can be large or run the other way. Unless noted, % is set by controls: 0 for no effect and ±100 for the full control effect.

SMILES	PNC inhibitor	HPGD inh	ALDH1A1 inh	JMJD2E inh
CCOC(=O)C1=C(Cc2ccc(F)cc2)C(=O)c2ccccc2C1=O	?	7.9µM*	?	?
CNc1cc([N+](=O)[O-])ccc1N/C=C/C(=O)c1ccc2c(c1)OCO2	-118*	-16%	13µM*	3%
CCOC(=O)c1cc(CC)sc1/N=C/C1=C(O)CC(C)(C)CC1=O	4	-20%	11µM*	1%
CSCCOC(=O)C1=C(C)Nc2ccc(C)cc2S1	?	-14%	14µM*	-14%
O=C(O)c1ccc(Nc2nc(-c3cc4ccccc4oc3=O)cs2)cc1O	·	·	?	20µM*
C/C(CCC(=O)OC[C@@H]1O[C@H](C#Cc2ccccc2)C=C[C@@H]1Oc1ccc(C)cc1)=N/O[C@@H](C)c1cn([C@H]2COC[C@H]2O)nn1	·	·	-4%[13.5 µM]	·
Cc1ccc(OCCn2c(=S)[nH]c3c(N)ncnc32)cc1	·	·	7.9µM*	-15%
CCOC(=O)CNC(=O)c1cc(-c2ccc3c(c2)OCCO3)oc1C	?	-24%	?	0%
N#CCCCCN1CCCC1	·	·	6%	-2%
O=C(CCS(=O)(=O)CCN1CCOCC1)NCNC(=O)CCS(=O)(=O)CCN1CCOCC1	·	·	4%	9%
COC(=O)C1C2C=CC(C3CC23)C1C(=O)OCC(=O)c1ccc(OC)cc1 (centres undefined)	16	28µM*	6.3µM*	-3%
COc1ccc(C2=C/C(=C\c3cccc(OC(C)=O)c3)C(=O)O2)cc1	1	-20%	25µM*	12%
O=C(O)CCC(CNS(=O)(=O)c1ccccc1)C(F)(F)F (centres undefined)	·	·	10%	1%
O=C(c1cccnc1)N1N=C(C2CCCCC2)CC1(O)C(F)(F)F (centres undefined)	·	·	13µM*	14%
COCCN(C(=S)Nc1ccc(C)cc1)C(C)c1cccnc1 (centres undefined)	·	·	0%	4%
COc1ccccc1Nc1ccc(C(=O)NC2CCCCC2)cn1	-23	16µM*	21%	-4%
CCC(C)(C)NC(=O)CN(Cc1ccccc1Cl)C(=O)CCC(=O)Nc1cc(C)ccn1	·	·	14µM*	-25%
C/C(=N/NC(=O)c1cc(-c2cccc([N+](=O)[O-])c2)n[nH]1)c1cccc(O)c1	·	·	·	2%
CCOC(=O)c1ccc(NC(=O)Cn2ncc(Cl)c(Cl)c2=O)cc1	15	-10%	28µM*	-1%
CC(C)(C)NCC(O)COc1nsnc1N1CCOCC1 (centres undefined)	·	-9%	-5%	0%
O=C(NCc1ccc2c(c1)OCO2)C1CCN(c2nccc(C(F)(F)F)n2)CC1	·	·	·	13%
CCOC(=O)c1ccc(Nc2cc(C)nc3ncnn23)cc1	?	-24%	10µM*	-23%
Cc1ccc(-c2c(C(=O)NC(C)C)oc(=O)c3ccccc23)cc1	·	·	1.4µM*	-2%
CCCOc1ccc(C(=O)NC(C)C(=O)O)cc1 (centres undefined)	-106*	-9%	9%	-6%
O=C(NCc1ccncc1)c1ccc(Br)o1	5	-11%	3.5µM*	-1%
SMILES	PNC inhibitor	HPGD inh	ALDH1A1 inh	JMJD2E inh
O=C(CSc1ncn[nH]1)Nc1ccc(Cl)c(Cl)c1	?	-3%	4µM*	0%
COC(=O)c1ccc(C)c(NS(=O)(=O)c2ccc3c(c2)OCCO3)c1	-112*	-1%	7.9µM*	2%
COc1ccc(C(=O)NCCCn2ccnc2)cc1	-27	-8%	7.9µM*	2%
CS(=O)(=O)Nc1cccc(-c2nc(NCc3cccs3)c3ccccc3n2)c1	·	?	-23%	?
C[N@@+]1(Cc2ccc(Cl)c(Cl)c2)CCC[C@@H]1c1ccc[n+](Cc2ccc(Cl)c(Cl)c2)c1	·	-7%	11%[13.5 µM]	·
CN(C)CCN(c1ccccn1)c1ccccn1	·	-4%	8%[13.5 µM]	·
OC(CNCCCCNCC(O)C(F)(F)F)C(F)(F)F (centres undefined)	·	·	9%	0%
COc1ccc(CCNC(=O)CSc2nnnn2C)cc1OC	·	·	6%	-2%
O=S(=O)(c1ccc(NC(=S)Nc2ccc3c(c2)OCO3)cc1)N1CCOCC1	3	?	22µM*	-20%
CCC/C(O)=C1\C(=O)CC(c2ccccc2)CC1=NC(C)C(=O)O (centres undefined)	?	-5%	-3%	-5%
COC(=O)c1sc(S(=O)(=O)N2CCC(C(=O)O)CC2)c(C(=O)OC)c1C	-4	-5%	?	5%
Cc1ccc(C)c(NC(=S)/C(=C(\[O-])c2ccc(Cl)s2)[n+]2ccccc2)c1	·	·	?	-8%
CCOC(=O)/C(C#N)=C/c1ccc(OCC(=O)Nc2ccc(C)c(C)c2)c(OC)c1	-22	?	?	-14%
